Consider 20 molecules from PubChem BioAssay AID1016 (Sanford-Burnham Center for Chemical Genomics, 2008).

Each structure is given as a SMILES string. About 330 (0.17%) of roughly 200,000 compounds were called active.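 How the source made its calls: active means activation factor of 2 or more at 20 µM, a signal rise over negative controls twice the positive control's; inactive means the rest.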 Many of the other results were omitted from the sample, so actives are more common in it than they were.

In this experiment the test system is alkaline phosphatase, intestinal [Bos taurus]. Put plainly: bovine intestinal alkaline phosphatase activators, primary screen, biochemical, bovine IAP, CDP-star luminescence (AID 1016). The conditions noted are these: purified bovine IAP, 30 min, at 20 µM, hits give high values, fold of DMSO-control signal, blank-subtracted.
Take `COc1cc(NC(=S)NCc2ccc(S(N)(=O)=O)cc2)cc(OC)c1`: the activation factor was 1 (inactive). On to `Cc1ccc(S(=O)(=O)C2C(=O)NC3(C)CC2c2ccccc2O3)cc1` (stereo not given), for which the activation factor is 0.9 (inactive). Under `Cc1cc(Br)ccc1SCC(=O)OCC(=O)NCc1ccc2c(c1)OCO2` stands 0.8 (inactive); under `CC(C)CC(CO)N1CCN(C(=O)c2ccc(Cl)cc2Cl)CCC1=O` (stereo not given), 1.2 (inactive). The same measure for `O=C(C(=O)N1CCc2ccccc2C1)c1c[nH]c2ccccc12`: 0.9 (inactive); for `C[C@@H](O)c1nc2ccccc2n1N`: 0.9 (inactive). With `CCCOc1ccc(Cn2ccnc2)cc1[N+](=O)[O-]`, the activation factor is 0.2 (inactive).

Take `CN(C)c1ccc(/C=N/NC(=O)c2ccc(Cn3cc(Br)cn3)o2)cc1`: the activation factor was 1 (inactive). On to `Cc1cc2ccccn2c1C(=O)c1cccc(S(=O)(=O)N2CCOCC2)c1`, for which the activation factor was 1 (inactive).

Consider `O=C(CCCn1c(=O)c2sccc2n(CC(=O)NCC2CCCO2)c1=O)NCc1ccco1` (stereo not given), for which the activation factor is 1 (inactive). Under `CN(CCc1ccccn1)C(=O)CCC1CCCN(Cc2ccccc2OC(F)F)C1` (stereo not given) stands 1.1 (inactive); under `COc1ccc(C2N=C(N)N=C(N)N2c2ccccc2)cc1OC` (stereo not given), 3 (active). Under `Fc1ccccc1Cc1ccc(Cl)nn1` stands 0.9 (inactive). The same measure for `OCCCN1c2ccccc2Nc2nnc(-c3ccccc3)cc21`: 9 (active); for `CC1CCC(C(C)C)C(=O)/C1=C\c1ccc(NC(=O)CCC(=O)O)cc1` (stereo not given): 0.9 (inactive); for `CCCCC(CC)CNC(=O)C(=O)C1C(=O)Nc2ccccc21` (stereo not given): 0.9 (inactive).

Consider `O=C(COc1ccc(-c2ccccc2)cc1)NN=C1CCCC1`, for which the activation factor is 1 (inactive). On to `CCC(=O)N1c2ccccc2NC2=C(C(=O)CCC2)C1c1ccco1` (stereo not given), for which the activation factor is 1 (inactive). For `Cc1ccccc1C(OCCN(C)C)C1CCCCC1` (stereo not given), the activation factor was 1.1 (inactive). Under `CCCn1c(C(O)c2ccc(OCC)cc2)nc2ccccc21` (stereo not given) stands 19.1 (active).
